This note sets out measurements from PubChem BioAssay AID778 (Sanford-Burnham Center for Chemical Genomics, 2007).

About 20,000 (21%) of roughly 96,000 compounds were called active. Not all results are given here. Values without a mark were called inactive.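 How the source made its calls: active means CYP2C19 inhibition above a set limit at 5 µM in the primary screen (cut at about 50% in these data); inactive means the rest.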

In this experiment the target is Cytochrome P450 2C19 (Homo sapiens) (UniProt P33261). Nature of the experiment: blockers of cytochrome P450 2C19 activity – biochemical, luminescence, ADME assay, primary screen (AID 778).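 Further: plate controls were negative control wells for no effect and 2.5 mM tranylcypromine positive control for full effect.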 The following applies: CYP2C19 Supersomes, luciferin-H EGE luminescence, 30 min; at 5 µM; hits give high values.
Cytochrome P450 2C19 (Homo sapiens), sequence (P33261 whole entry, looked up): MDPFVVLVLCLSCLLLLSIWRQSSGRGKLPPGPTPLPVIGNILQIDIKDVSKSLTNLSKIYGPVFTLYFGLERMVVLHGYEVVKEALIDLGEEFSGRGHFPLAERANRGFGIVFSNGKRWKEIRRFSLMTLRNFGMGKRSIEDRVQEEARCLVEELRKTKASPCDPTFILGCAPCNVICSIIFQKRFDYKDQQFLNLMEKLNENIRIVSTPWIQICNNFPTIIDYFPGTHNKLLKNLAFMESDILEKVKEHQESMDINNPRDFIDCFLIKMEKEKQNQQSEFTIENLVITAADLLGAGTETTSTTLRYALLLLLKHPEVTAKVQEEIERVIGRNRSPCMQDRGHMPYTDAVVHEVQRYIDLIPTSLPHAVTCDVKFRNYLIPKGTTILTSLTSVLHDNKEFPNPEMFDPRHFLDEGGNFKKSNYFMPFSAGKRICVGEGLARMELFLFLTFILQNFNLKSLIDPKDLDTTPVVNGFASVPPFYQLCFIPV
For orientation: inhibition means the drop in the measured response relative to a control, in per cent. Turning to `O=c1c2ccccc2c(-c2ccc(Br)cc2)nn1Cc1ccccc1`, the inhibition is 33%.
The value for `O=C(/C=C/Nc1ccccc1OC(F)(F)F)C(F)(F)F` was 18%; that for `Cc1noc(C)c1C(=O)OCC(=O)/C=C1\N(C)c2ccccc2C1(C)C` was 60.2% (active).
For `Cc1cc(C)cc(OCC(=O)Nc2nc3ccc([N+](=O)[O-])cc3s2)c1` the value was 19.6%; for `CC1CN(c2nc(-c3ccccc3)nnc2-c2ccccc2)CC(C)O1` (configuration not stated), -3.1%.
The value for `O=C1C(C=NCC2CCCO2)=C(O)c2ccccc21` (configuration not stated) was 8.1%; that for `COc1cc(OC)nc(NC(=O)CCl)n1` was -19.8%.
Regarding `COC(=O)c1ccc2c(=O)n(CC3CCCO3)c(=S)[nH]c2c1` (configuration not stated), the inhibition is -6.3%.
The value for `COc1ccc(C(=O)Nc2nc(-c3ccc(S(=O)(=O)N4CCOCC4)cc3)cs2)cc1` was 14.6%; that for `O=C(NCCN=C1NS(=O)(=O)c2ccccc21)c1ccc(S(=O)(=O)N2CCOCC2)cc1` was -2%; that for `Fc1cnc(N2CCOCC2)nc1NCc1ccccc1` was 46.1%.
Consider `CCOC(=O)c1c(NC(=O)CSc2nnc(Cc3csc(N)n3)n2C)sc(C)c1C`, for which the inhibition is 16.5%.
For `CCCNc1ncnc2sc(C)c(C)c12` the value was 29.6%; for `CC(c1ccco1)N(C(=O)c1ccc(S(=O)(=O)N2CCCCC2)cc1)c1ccccn1` (configuration not stated), 59.1% (active); for `O=C(Nc1cc(N2CCOCC2)ncn1)NC1(C(F)(F)F)Oc2ccc(Cl)cc2O1` (configuration not stated), 1%.
As for `Cc1nc(NC(=O)CN(C)S(=O)(=O)c2ccc(Cl)cc2)sc1C`, the inhibition is 62.6% (active).
For `CCCCNc1nc2ccccc2nc1NS(=O)(=O)c1cccs1` the value was 2.4%; for `Cn1c(SCC(=O)Nc2cccc(O)c2)nnc1-c1ccc(S(=O)(=O)N2CCOCC2)cc1`, 2.3%.
For `CCCSc1nc2c(c(=O)[nH]c(=O)n2C)n1CCc1ccccc1`, the inhibition was 26%.
For `CCCC(C(=O)NCc1ccco1)N(C(=O)CNS(=O)(=O)c1ccccc1)C1CCCC1` (configuration not stated) the value was 78.3% (active).
For `COc1ccc(C(=O)c2oc3ccc(Br)cc3c2NC(C)=O)cc1` the value was -4%.
The value for `CCN=C1SC(CC(=O)Nc2ccc(C)cc2)C(=O)N1CC` (configuration not stated) was 38.5%.
In the case of `O=C(N/N=C/c1ccc(O)cc1)/C(=C/c1ccc([N+](=O)[O-])cc1)NC(=O)c1ccccc1`, the inhibition is 7.9%.
Take `CC(=O)Nc1cc2ccc(OC(C)=O)cc2oc1=O`: the inhibition was 8%.
Regarding `CC(=O)Nc1ccccc1OC(=O)N1CCOCC1`, the inhibition was 0.3%.
The value for `Cc1noc(NS(=O)(=O)c2ccc(N/C=C/C(=O)c3ccccc3)cc2)c1C` was -5.7%; that for `ONC(=Nc1ccc(Cl)cc1)c1ccccc1Cl` was 84.3% (active).
The value for `COc1ccc(OC)c(/C=N/NC(=O)CSc2nnc(C)n2-c2ccccc2)c1` was 23.2%; that for `COc1ccc(F)cc1S(=O)(=O)Nc1ccc2c(c1)OCO2` was 69.4% (active).
For `COc1ccccc1-c1nc(C#N)c(N2CCC(C(N)=O)CC2)o1` the value was -9.9%; for `COc1ccc2nc(N3CCCC(O)C3)c(C#N)cc2c1` (configuration not stated), 42.8%.
On to `CCOC(=O)CN1C(=O)C(O)(CC(=O)c2ccccn2)c2ccccc21` (configuration not stated), for which the inhibition was 6.5%.
For the compound `N#C/C(=C(\O)CCl)c1nnc2n1CCCCC2`, the inhibition was 3.5%.
In the case of `Cn1c(=O)cc(OCCCC(=O)N2CCN(c3ccccn3)CC2)c2ccccc21`, the inhibition was 30.2%.
For `Cc1n[nH]c(C)c1S(=O)(=O)N1CCCC(C(=O)NCC2COc3ccccc3O2)C1` (configuration not stated) the value was 15.3%; for `CS(=O)(=O)N(CC(=O)N1CCN(c2ccc(F)cc2)CC1)C1CCCCC1`, 6.9%.
The value for `Cc1cccc(-c2noc(-c3ccc(F)cc3)n2)c1` was 32.6%.
For `COc1ccc(N=Cc2c(O)[nH]c3ccccc23)cc1OC` the value was 32.9%; for `O=C(Nc1ccccc1[N+](=O)[O-])C1C(c2ccccc2)=C1c1ccccc1`, 18.5%; for `COc1ccccc1NC(=O)[C@H](COCc1ccccc1)NC(=O)OC(C)(C)C`, 54.6% (active).
For `CCOC(=O)CNC(=O)CSc1nnc(COc2ccc(Cl)cc2)n1CC`, the inhibition was 14.7%.
For `CCCS(=O)(=O)C(=C1Nc2ccccc2N1)S(=O)(=O)CCC` the value was 8.6%.
For `Cc1ccccc1-c1nc(CS(=O)(=O)CC(=O)N2CCc3ccccc3C2)c(C)o1` the value was 69.4% (active); for `CN1CCc2c(sc3c2c(NCc2ccco2)nc2nnnn23)C1`, 37.8%; for `Nn1c(SCC(=O)NC(=O)NC2CCCC2)nnc1-c1ccccc1F`, 27.9%.
The value for `O=C(CN1CCN(S(=O)(=O)c2ccc(F)cc2)CC1)Nc1ccccc1F` was 57.1% (active); that for `Cn1c(=O)[nH]c(=O)c2c1nc(N1CCN(CCO)CC1)n2CCSc1nc2ccccc2s1` was -15.3%.
Regarding `Cc1nn(-c2ccccc2)c(CC(C)(C)C(=O)O)c1C(=O)O`, the inhibition is 7.2%.
The value for `COc1cccc(-c2cc3nc4c(c(N5CCC6(CC5)OCCO6)n3n2)CCCC4)c1` was 24.8%; that for `O=c1c2ccccc2nc2n1C(CSc1ccc(F)cc1)CN2` (configuration not stated) was -3.9%; that for `COC(=O)c1ccc(NC(=O)CSc2nnc(-c3ccncc3)n2C)cc1` was 54.6% (active).
For `O=C(c1cccs1)N1CCC(c2nc3ccccc3s2)CC1`, the inhibition was 35.6%.
Consider `C#CCN(N(C)c1ncc(C(F)(F)F)cc1Cl)S(=O)(=O)c1ccc2ccccc2c1`, for which the inhibition was 94.5% (active).
For `COc1ccc(-c2nnco2)cc1OC` the value was 11.8%; for `CN1CCN(c2nc3c(c(=O)[nH]c(=O)n3C)n2Cc2cccc3ccccc23)CC1`, 1.2%.
The value for `C=CCn1c(-c2ccc3[nH]c(C)c(C)c3c2)n[nH]c1=S` was 29.1%; that for `Cc1ccc(CNC(=O)COc2ccc(S(=O)(=O)NC(C)C)cc2)cc1` was 38.8%.
For `C=CCNC(=O)CCCC(=O)NCC=C` the value was 0.1%.
For the compound `CCC(C)Sc1nc(C)nc2c1c(=O)n(C)c(=O)n2C` (configuration not stated), the inhibition is 32.5%.
The value for `Cc1ccc(C)c(N2C(=O)CS/C2=N\NC(=O)c2ccccc2Cl)c1` was 63.7% (active); that for `Cc1ccc(CNC(=O)CCNS(=O)(=O)c2cccc3nonc23)cc1` was 15.9%; that for `CCOC(=O)CSc1nnc(-c2cccc(Br)c2)o1` was 28.9%.
For `O=C(NCCN1CCOCC1)[C@H](Cc1ccccc1)N1C(=O)c2ccccc2C1=O` the value was -8.6%; for `CCc1ccccc1NC(=O)/C(=C/c1ccccc1)c1ccccc1`, 28.8%.
Turning to `Cc1cnc(NC(=O)C2CCCC2)s1`, the inhibition was 17.5%.
In the case of `CCOc1ccc(Nc2nc(Cc3nnc(SCC(=O)c4ccc(C)cc4)o3)cs2)cc1`, the inhibition is 46.9%.
For `CCOC(=O)C1CCCN(C(=O)c2cncc(Br)c2)C1` (configuration not stated) the value was 82.7% (active); for `Cc1c2cnn(-c3ccccc3)c(=O)c2c(C)n1CCCC(=O)N1CCN(C)CC1`, -16%.
The value for `CCCc1nc2sc3c(c2c(=O)n1NC(=O)CCCl)CCCC3` was 88.5% (active); that for `O=C(NN1C(=O)C2C3C=CC(C4CC34)C2C1=O)c1ccc(Cl)cc1` (configuration not stated) was 1.3%; that for `CCn1c(COc2ccc(OC)cc2)nnc1SCC(=O)Nc1cc(OC)ccc1OC` was 65.9% (active).
With `Cc1[nH]n(-c2ccccc2)c(=O)c1CCOC(=O)c1ccc(C(F)(F)F)cc1`, the inhibition is 31.8%.
